# Bioassay records (PubChem)
# TRHR PAM = qHTS for Small Molecule Agonists and Allosteric Enhancers of Human TRH Receptor: Primary Screen for Enhancers; Thyrotropin-releasing hormone receptor (Homo sapiens), P34981; TRHR cells, fluo-8 calcium fluorescence, EC20 TRH enhancement; enhancement, % at 2 µM; hit rate 0.66% among 360,000; AID 493056, 2011; in the data active = enhancement above about 30%; also: 0% is about no effect
# Target sequence (P34981 whole entry, looked up): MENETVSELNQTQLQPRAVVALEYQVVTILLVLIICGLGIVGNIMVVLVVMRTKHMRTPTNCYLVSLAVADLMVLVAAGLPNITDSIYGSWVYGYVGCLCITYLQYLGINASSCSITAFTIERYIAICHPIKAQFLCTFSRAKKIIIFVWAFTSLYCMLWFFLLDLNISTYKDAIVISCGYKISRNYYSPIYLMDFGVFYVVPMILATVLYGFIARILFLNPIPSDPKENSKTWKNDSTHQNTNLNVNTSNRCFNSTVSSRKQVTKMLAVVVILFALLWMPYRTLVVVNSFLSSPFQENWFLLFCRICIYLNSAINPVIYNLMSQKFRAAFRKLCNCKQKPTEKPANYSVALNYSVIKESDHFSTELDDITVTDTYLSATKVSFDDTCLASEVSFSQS
#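 Enhancer read-out: after compound pinning and an initial kinetic agonist-mode read, an EC20 of TRH (10 nM final) was injected and fluo-8 calcium signal (Ex 480/Em 530) followed at 1 s/cycle for 100 cycles in TRHR-expressing cells.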
# D1 antagonist = Antagonist of Human D 1 Dopamine Receptor: qHTS; HEK293 TREx D1 cells, calcium flux, dopamine EC80; hits give low values; hit rate 3.2% among 360,000; D(1A) dopamine receptor (Homo sapiens), P21728; activity change, negative = inhibition, % at 10 µM; AID 504652, 2011; in the data active = activity change below about -30%; also: % is scaled to controls: 0 for no effect and ±100 for the full control effect
#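 Using tetracycline-induced force-coupled D1 Hek293 cells and a calcium dye, signals were followed for 180 s after compound, then for 180 s after EC80 dopamine, to detect inhibitors.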
# TRHR ag = qHTS for Small Molecule Agonists and Allosteric Enhancers of Human TRH Receptor: Primary Screen for Agonists; Thyrotropin-releasing hormone receptor (Homo sapiens), P34981; activation, % at 2 µM; hit rate 0.18% among 360,000; TRHR cells, calcium flux fluo-8, FDSS agonist mode; also: 0% is about no effect
#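 Steps: seed TRHR cells overnight; add fluo-8 no-wash Ca dye, RT 30 min–1.5 h; record 10 s baseline; pin-transfer compounds; monitor fluorescence 1 cycle/s for the agonist window. Calcium increases flag candidate agonists.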
# D1 ag = Allosteric Agonists of the Human D1 Dopamine Receptor: qHTS; hit rate 1% among 360,000; D(1A) dopamine receptor (Homo sapiens), P21728; HEK293 T-REx D1 cells, calcium flux, agonist mode; activation, % at 2 µM; also: 0% is about no effect
#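 Tetracycline-induced HEK293 TREx D1 cells, force-coupled to calcium signalling, were dye-loaded with a no-wash calcium kit. Compound was pin-added after a 10 s baseline. Fluorescence was read kinetically at 1 cycle/s for 180 s, with calcium rises flagged as agonism.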
# D1 potentiator = Potentiators of Human D1 Dopamine Receptor: qHTS; HEK293 TREx D1 cells, calcium flux, dopamine EC20 potentiation; potentiation, % at 10 µM; hit rate 0.036% among 360,000; in the data active = potentiation above about 30%; also: 0% is about no effect
# Starred values were filed as active, the others as inactive; x = no result given. Compounds with a hit are over-represented: about 4.7% of the library has one in this group of screens. Rule as the data show it, unless noted: active = activation above about 30%; inactive = the rest.
SMILES,TRHR PAM,D1 antagonist,TRHR ag,D1 ag,D1 potentiator
O=C(Nc1ccc(F)cc1)NC1CCCCCCC1,-3.5,-35.1*,0.6,12.4,3.8
CN1CCN(NC(=S)Nc2ccc(Oc3ccccc3)cc2)CC1,-5.5,-11.4,0.5,36.4*,-3.0
CC(C)C[C@H]1C(=O)N2CCC[C@H]2[C@]2(O)O[C@](NC(=O)[C@@H]3C=C4c5cccc6[nH]c(Br)c(c56)CC4N(C)C3)(C(C)C)C(=O)N12 (some centres not stated),-5.9,-41.7*,10.2,10.1,-4.5
Cc1[nH]c(C)c(S(=O)(=O)N(Cc2ccccc2)C(C)C)c1C(=O)N1CCCC1,-1.7,-34.4*,0.1,1.5,5.3
COc1ccc(CC(=O)NCc2ccc3c(c2)CCN3C(C)=O)cc1,-2.9,-4.3,0.1,1.2,-2.4
C=CCNc1ncnc2c1[nH]c1ccc(C)cc12,-4.8,-32.3*,0.3,12.4,-8.2
Cc1cccc2c1-c1sc(C(=O)N(C)c3cccc(C(F)(F)F)c3)cc1CO2,5.0,30.7,0.3,6.2,-8.1
COC(=O)c1ccc(-c2noc(CN(C)Cc3ccncc3C)n2)cc1,-0.9,-41.2*,0.6,16.9,-3.5
Cc1occc1-c1nnc(SCC(=O)Nc2nc(C(C)(C)C)cs2)o1,-10.0,x,0.3,31.5*,-3.2
O=S(=O)(c1ccc(Cl)cc1)N1CCN(c2nc(-c3ccc(F)cc3)nc3cc(Cl)ccc23)CC1,-1.9,5.1,-0.1,0.7,4.9
CC(=O)N1CCCc2cc(S(=O)(=O)NCc3ccccc3Cl)ccc21,-1.6,-6.5,-0.4,10.4,-3.8
Cc1cc(C)c(S(=O)(=O)Nc2cccc(-n3cnnn3)c2)c(C)c1,-3.5,-15.6,-0.3,5.9,-0.7
CCCCC(=O)OCC(=O)Nc1cccc(S(=O)(=O)NC2=NCCCCC2)c1,-3.3,-32.2*,0.4,1.7,-5.3
COc1ccc(Br)cc1C1CC(=O)N2CN(Cc3ccccc3)CSC2=C1C#N (configuration not stated),0.4,-31.1*,1.0,2.0,-1.1
Cc1nc2nc(NCc3ccc(Cl)cc3)[nH]n2c(=O)c1Cc1ccccc1,0.9,-2.1,0.7,0.6,-1.9
C=CCN1C(=O)/C(=C2/Sc3ccccc3N2CC)SC1=S,-1.2,16.2,-0.1,4.5,-1.4
Cn1ncc(C(=O)N2CCN(c3ccc(F)cc3)CC2)c1C1CCN(C(=O)OC(C)(C)C)CC1,4.3,-18.1,-0.7,0.4,-2.3
O=C(Cn1cncn1)NCc1ccccc1Br,-1.3,-8.3,1.0,1.8,-3.5
CCc1cc(=O)oc2cc(OCC(=O)NCCCn3ccnc3)ccc12,-3.8,-36.7*,0.4,3.4,-3.0
CCOc1ccc(Cn2c(CNS(=O)(=O)c3cccc(Cl)c3)nc3cccnc32)cc1,2.8,-80.0*,-0.2,1.4,-4.7
CCOC(=O)c1c(C)[nH]c(C)c1S(=O)(=O)N1CCCC(C(=O)NCc2ccc(C)cc2)C1 (configuration not stated),-1.9,-2.5,-0.5,1.4,-3.2
CCc1cccc(C)c1NC(=O)c1cc2ccccc2o1,-0.8,1.1,-0.6,2.2,1.4
CC(C(=O)NC(C)(C)C)N1C(=O)c2cccc3cccc(c23)C1=O (configuration not stated),-22.2,-71.4*,-0.7,1.0,-4.2
CCCCCOc1ccc(C2C(C(=O)c3ccc(C)o3)=C(O)C(=O)N2c2cc(C)on2)cc1 (configuration not stated),9.7,6.7,0.7,5.8,2.5
CSc1ccc(CCNC(=O)CCCn2c(=O)c3cccn3c3ccccc32)cc1,-1.4,-1.4,-0.1,6.4,-4.7
SMILES,TRHR PAM,D1 antagonist,TRHR ag,D1 ag,D1 potentiator
CCOc1cc(/C=N\NC(=O)c2ccc(NC(=O)C(C)(C)C)cc2)ccc1OC(=O)c1ccc(C)cc1,1.0,13.5,0.4,1.1,-3.1
CN1Cc2c(N3CCOCC3)nc3sc(C#N)c(N)c3c2CC1(C)C,-0.1,-5.2,0.1,2.3,-0.7
Cc1ccc(N2C(=O)C3C(C(=O)c4ccccc4)=NN(c4ccccc4)C3C2=O)cc1 (configuration not stated),-0.6,-10.6,-1.0,117.2*,-6.2
Cc1ccc(CNC(=O)NC2COc3ccccc3C2)cc1 (configuration not stated),0.1,4.8,-0.6,-0.4,-0.8
Cc1ccc(OCC(=O)Nc2cccc(C(=O)OCc3cc(=O)n4nc(C)sc4n3)c2)cc1,1.9,12.5,-0.3,0.4,0.1
CCCOc1ccccc1N1C(=O)CC(N(O)c2ccccc2)C1=O (configuration not stated),38.5*,12.6,0.1,2.1,1.6
NS(=O)(=O)c1ccc(CCNc2nccn(-c3cccc(C(F)(F)F)c3)c2=O)cc1,-1.6,-32.0*,-0.5,2.8,-4.8
O=C(CSc1cn(CC(=O)N2CCCC2)c2ccccc12)Nc1ccc(Cl)cc1,-10.9,1.7,0.4,5.0,-1.9
Cc1cc(C)n(CCN(C)c2nc3nonc3nc2N2CCCCC2)n1,2.4,-0.2,0.1,-0.4,-4.3
CCOc1ccc(N(CC(=O)NCc2ccc(OC)cc2)S(C)(=O)=O)cc1,0.6,34.0,-0.1,-1.8,-5.0
COc1ccccc1CNC(=O)CC(C)C,3.4,-32.3*,0.8,3.8,-7.2
CN(C)CCCN(C(=O)COc1ccccc1)c1nc2cc3c(cc2s1)OCO3,2.8,-29.1,2.4,36.1*,-1.5
COc1cc(/C=c2\sc3nc(-c4ccncc4)nn3c2=O)ccc1OC(C)=O,-3.3,-4.6,0.7,2.6,-3.2
O=C(CSc1ccc(Cl)cc1)NNC(=O)c1ccco1,11.6,8.0,1.6,1.4,-1.4
Cc1ccc(C)c(N2CCN(C(=O)CN3C(=O)c4ccccc4C3=O)CC2)c1,-4.7,-34.6*,0.4,5.9,-4.8
CC(=O)c1cccc(N2C(=O)CN(S(C)(=O)=O)CC2(C)C(=O)NC2CCCC2)c1 (configuration not stated),4.5,4.2,0.5,0.4,-1.2
C=CCn1cc(CN2CCC(C(=O)Nc3cccc(-c4cccc(Cl)c4)c3)CC2)c(C)n1,0.9,-35.0*,3.5,27.0,-16.6
Clc1ccc2[nH]c3c(c2c1)CNCC3,37.9*,-47.7*,0.7,7.7,-24.9
COc1cccc(NC(=O)c2oc3ccccc3c2NC(=O)c2ccc(OC(C)C)cc2)c1,-4.8,-16.2,0.8,50.0*,-1.0
Cc1cc(N2CCOCC2)nc(NCc2ccccc2)n1,-0.8,-63.4*,-0.3,45.1*,-6.4
CCOc1ccc(/C(C)=N/NC(=O)c2nnn(-c3nonc3N)c2-c2cccs2)cc1,12.5,107.2,3.2,114.6*,40.8*
O=c1oc2c(CN3CCCCCC3)c(O)ccc2cc1-c1nc2ccccc2[nH]1,8.3,-6.2,7.4,240.7*,3.0
